About 2,000 (36%) of roughly 5,500 compounds were called active. Roughly 18% stayed inconclusive and do not appear here. Rule as the data show it: active = normalized growth mostly below about 0.91 (no sharp cut-off); inconclusive = no clear call, values can overlap the other calls; inactive = mostly above about 0.92. Some of the results follow.
Experiment: chemical genetic growth profiling, strain panel (AID 1159580);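 also: tested at 20 µM; growth read once vehicle control cultures reached saturation at 30 °C; 1 = growth at the plate median or of vehicle wells; lower values mean less growth of the strain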
Details: growth OD
[1] = S. cerevisiae deletion strains, locus YDL101C, strain DUN1, stronger effect = lower value
[2] = S. cerevisiae deletion strains, locus YJL095W, strain BCK1, stronger effect = lower value
[3] = S. cerevisiae deletion strains, locus YOR061W, strain CKA2, stronger effect = lower value

Measured: normalized growth

COC(=O)c1cc(I)c(OC(C)=O)c(I)c1
active: S. cerevisiae deletion strains, locus YLR113W, strain HOG1, stronger effect = lower value 0.745
inactive: S. cerevisiae deletion strains, locus YAR019C, strain CDC15, stronger effect = lower value 0.952 | S. cerevisiae deletion strains, locus YBL105C, strain PKC1, stronger effect = lower value 0.958 | S. cerevisiae deletion strains, locus YBR135W, strain CKS1, stronger effect = lower value 0.944 | S. cerevisiae deletion strains, locus YBR136W, strain MEC1, stronger effect = lower value 0.958 | S. cerevisiae deletion strains, locus YBR160W, strain CDC28, stronger effect = lower value 0.959 | S. cerevisiae deletion strains, locus YDL017W, strain CDC7, stronger effect = lower value 0.961 | S. cerevisiae deletion strains, locus YDL028C, strain MPS1, stronger effect = lower value 0.961 | [1] 0.935 | S. cerevisiae deletion strains, locus YDL108W, strain KIN28, stronger effect = lower value 0.955 | S. cerevisiae deletion strains, locus YDL132W, strain cdc53, stronger effect = lower value 0.939 | S. cerevisiae deletion strains, locus YDL214C, strain PRR2, stronger effect = lower value 0.929 | S. cerevisiae deletion strains, locus YDR052C, strain DBF4, stronger effect = lower value 0.967 | S. cerevisiae deletion strains, locus YDR054C, strain cdc34, stronger effect = lower value 0.939 | S. cerevisiae deletion strains, locus YDR226W, strain ADK1, stronger effect = lower value 0.951 | S. cerevisiae deletion strains, locus YDR477W, strain SNF1, stronger effect = lower value 0.955 | S. cerevisiae deletion strains, locus YER123W, strain YCK3, stronger effect = lower value 0.905 | S. cerevisiae deletion strains, locus YER133W, strain GLC7, stronger effect = lower value 0.945 | S. cerevisiae deletion strains, locus YFL009W, strain cdc4, stronger effect = lower value 0.952 | S. cerevisiae deletion strains, locus YFL029C, strain CAK1, stronger effect = lower value 0.947 | S. cerevisiae deletion strains, locus YFR003C, strain YPI1, stronger effect = lower value 0.956 | S. cerevisiae deletion strains, locus YFR019W, strain FAB1, stronger effect = lower value 0.94 | S. cerevisiae deletion strains, locus YFR028C, strain CDC14, stronger effect = lower value 0.95 | S. cerevisiae deletion strains, locus YGR040W, strain KSS1, stronger effect = lower value 0.953 | S. cerevisiae deletion strains, locus YGR052W, strain FMP48, stronger effect = lower value 0.967 | S. cerevisiae deletion strains, locus YGR092W, strain DBF2, stronger effect = lower value 0.9 | S. cerevisiae deletion strains, locus YHR030C, strain SLT2, stronger effect = lower value 0.916 | S. cerevisiae deletion strains, locus YHR079C, strain IRE1, stronger effect = lower value 0.973 | S. cerevisiae deletion strains, locus YHR082C, strain KSP1, stronger effect = lower value 0.98 | S. cerevisiae deletion strains, locus YHR205W, strain SCH9, stronger effect = lower value 0.864 | S. cerevisiae deletion strains, locus YIL147C, strain SLN1, stronger effect = lower value 0.966 | [2] 0.934 | S. cerevisiae deletion strains, locus YJL128C, strain PBS2, stronger effect = lower value 0.856 | S. cerevisiae deletion strains, locus YJL157C, strain FAR1, stronger effect = lower value 0.945 | S. cerevisiae deletion strains, locus YJR016C, strain ILV3, stronger effect = lower value 0.959 | S. cerevisiae deletion strains, locus YJR066W, strain TOR1 (second series), stronger effect = lower value 0.943 | S. cerevisiae deletion strains, locus YJR066W, strain TOR1, stronger effect = lower value 1.01 | S. cerevisiae deletion strains, locus YKL048C, strain ELM1, stronger effect = lower value 0.913 | S. cerevisiae deletion strains, locus YKL067W, strain YNK1, stronger effect = lower value 0.91 | S. cerevisiae deletion strains, locus YKL101W, strain HSL1, stronger effect = lower value 0.902 | S. cerevisiae deletion strains, locus YKL193C, strain SDS22, stronger effect = lower value 0.942 | S. cerevisiae deletion strains, locus YKL203C, strain TOR2, stronger effect = lower value 1.02 | S. cerevisiae deletion strains, locus YLR133W, strain CKI1, stronger effect = lower value 0.949 | S. cerevisiae deletion strains, locus YLR403W, strain SFP1, stronger effect = lower value 0.935 | S. cerevisiae deletion strains, locus YML070W, strain DAK1, stronger effect = lower value 0.897 | S. cerevisiae deletion strains, locus YMR001C, strain CDC5, stronger effect = lower value 0.947 | S. cerevisiae deletion strains, locus YMR205C, strain PFK2 (second series), stronger effect = lower value 0.925 | S. cerevisiae deletion strains, locus YMR277W, strain FCP1, stronger effect = lower value 0.948 | S. cerevisiae deletion strains, locus YNL006W, strain LST8, stronger effect = lower value 0.951 | S. cerevisiae deletion strains, locus YNL020C, strain ARK1, stronger effect = lower value 0.939 | S. cerevisiae deletion strains, locus YNL161W, strain CBK1, stronger effect = lower value 0.961 | S. cerevisiae deletion strains, locus YNL183C, strain NPR1, stronger effect = lower value 0.958 | S. cerevisiae deletion strains, locus YNL207W, strain RIO2, stronger effect = lower value 0.957 | S. cerevisiae deletion strains, locus YNL222W, strain SSU72, stronger effect = lower value 0.94 | S. cerevisiae deletion strains, locus YNL307C, strain MCK1 (second series), stronger effect = lower value 0.918 | S. cerevisiae deletion strains, locus YOL078W, strain AVO1, stronger effect = lower value 0.952 | S. cerevisiae deletion strains, locus YOL136C, strain PFK27, stronger effect = lower value 0.926 | [3] 0.937 | S. cerevisiae deletion strains, locus YOR119C, strain RIO1, stronger effect = lower value 0.991 | S. cerevisiae deletion strains, locus YOR231W, strain MKK1, stronger effect = lower value 0.942 | S. cerevisiae deletion strains, locus YOR329C, strain SCD5, stronger effect = lower value 0.963 | S. cerevisiae deletion strains, locus YPL031C, strain PHO85, stronger effect = lower value 0.949 | S. cerevisiae deletion strains, locus YPL153C, strain RAD53, stronger effect = lower value 0.936 | S. cerevisiae deletion strains, locus YPL204W, strain HRR25, stronger effect = lower value 0.946 | S. cerevisiae deletion strains, locus YPL209C, strain IPL1, stronger effect = lower value 0.95 | S. cerevisiae deletion strains, locus YPL256C, strain CLN2, stronger effect = lower value 0.898 | S. cerevisiae deletion strains, locus YPR025C, strain CCL1, stronger effect = lower value 0.953 | S. cerevisiae deletion strains, locus YPR106W, strain ISR1, stronger effect = lower value 0.92 | S. cerevisiae deletion strains, locus YPR111W, strain DBF20, stronger effect = lower value 0.926 | S. cerevisiae deletion strains, strain NNK1, stronger effect = lower value 0.921 | S. cerevisiae deletion strains, strain TSCII, stronger effect = lower value 0.948

COC(=O)c1cc(OC)c(=O)c2c(OC)c(OC)ccc2c1
inactive: S. cerevisiae deletion strains, locus YBR021W, strain FUR4, stronger effect = lower value 1.02 | S. cerevisiae deletion strains, locus YBR229C, strain ROT2, stronger effect = lower value 1.01 | S. cerevisiae deletion strains, locus YCL029C, strain bik1, stronger effect = lower value 0.969 | S. cerevisiae deletion strains, locus YDL035C, strain GPR1, stronger effect = lower value 1.03 | S. cerevisiae deletion strains, locus YDL074C, strain BRE1, stronger effect = lower value 1.08 | [1] 1.01 | S. cerevisiae deletion strains, locus YDL134C, strain PPH21, stronger effect = lower value 1.04 | S. cerevisiae deletion strains, locus YDL185W, strain tfp1, stronger effect = lower value 0.998 | S. cerevisiae deletion strains, locus YDL192W, strain arf1, stronger effect = lower value 0.971 | S. cerevisiae deletion strains, locus YDR101C, strain arx1, stronger effect = lower value 0.975 | S. cerevisiae deletion strains, locus YDR162C, strain NBP2, stronger effect = lower value 1.01 | S. cerevisiae deletion strains, locus YDR318W, strain mcm21, stronger effect = lower value 0.969 | S. cerevisiae deletion strains, locus YDR388W, stronger effect = lower value 0.986 | S. cerevisiae deletion strains, locus YDR502C, strain sam2, stronger effect = lower value 0.99 | S. cerevisiae deletion strains, locus YER110C, stronger effect = lower value 1.01 | S. cerevisiae deletion strains, locus YER155C, strain BEM2, stronger effect = lower value 1.01 | S. cerevisiae deletion strains, locus YER167W, strain BCK2, stronger effect = lower value 1 | S. cerevisiae deletion strains, locus YGL078C, strain dbp3, stronger effect = lower value 0.995 | S. cerevisiae deletion strains, locus YGL086W, strain mad1, stronger effect = lower value 0.984 | S. cerevisiae deletion strains, locus YGL248W, strain PDE1, stronger effect = lower value 1.02 | S. cerevisiae deletion strains, locus YGR078C, strain PAC10, stronger effect = lower value 1.01 | S. cerevisiae deletion strains, locus YGR135W, strain pre9, stronger effect = lower value 0.985 | S. cerevisiae deletion strains, locus YGR229C, strain SMI1, stronger effect = lower value 1.06 | S. cerevisiae deletion strains, locus YHR079C, strain IRE1 (second series), stronger effect = lower value 1 | S. cerevisiae deletion strains, locus YHR094C, strain hxt1, stronger effect = lower value 0.972 | S. cerevisiae deletion strains, locus YHR129C, strain ARP1, stronger effect = lower value 1.02 | S. cerevisiae deletion strains, locus YHR200W, strain rpn10, stronger effect = lower value 0.985 | S. cerevisiae deletion strains, locus YIL066C, strain RNR3, stronger effect = lower value 1.02 | S. cerevisiae deletion strains, locus YIL073C, strain SPO22, stronger effect = lower value 0.951 | S. cerevisiae deletion strains, locus YIL125W, strain kgd1, stronger effect = lower value 0.978 | S. cerevisiae deletion strains, locus YIR030C, strain dcg1, stronger effect = lower value 0.986 | [2] 1.04 | S. cerevisiae deletion strains, locus YJL134W, strain LCB3, stronger effect = lower value 1 | S. cerevisiae deletion strains, locus YJL168C, strain set2, stronger effect = lower value 0.972 | S. cerevisiae deletion strains, locus YJL187C, strain SWE1 (second series), stronger effect = lower value 1.02 | S. cerevisiae deletion strains, locus YKL009W, strain mrt4, stronger effect = lower value 0.977 | S. cerevisiae deletion strains, locus YKL068W, stronger effect = lower value 0.999 | S. cerevisiae deletion strains, locus YKL085W, strain MDH1 (second series), stronger effect = lower value 0.971 | S. cerevisiae deletion strains, locus YKL085W, strain MDH1, stronger effect = lower value 0.971 | S. cerevisiae deletion strains, locus YKR001C, strain vps1, stronger effect = lower value 0.966 | S. cerevisiae deletion strains, locus YLR039C, strain RIC1, stronger effect = lower value 1.03 | S. cerevisiae deletion strains, locus YLR058C, strain SHM2, stronger effect = lower value 1.03 | S. cerevisiae deletion strains, locus YLR102C, strain apc9, stronger effect = lower value 0.959 | S. cerevisiae deletion strains, locus YLR268W, strain sec22, stronger effect = lower value 0.981 | S. cerevisiae deletion strains, locus YLR330W, strain CHS5, stronger effect = lower value 1.02 | S. cerevisiae deletion strains, locus YLR371W, strain rom2, stronger effect = lower value 0.977 | S. cerevisiae deletion strains, locus YLR418C, strain cdc73, stronger effect = lower value 1.07 | S. cerevisiae deletion strains, locus YML016C, strain PPZ1, stronger effect = lower value 1 | S. cerevisiae deletion strains, locus YML032C, strain rad52, stronger effect = lower value 0.996 | S. cerevisiae deletion strains, locus YML124C, strain tub3, stronger effect = lower value 0.967 | S. cerevisiae deletion strains, locus YMR078C, strain ctf18, stronger effect = lower value 0.976 | S. cerevisiae deletion strains, locus YMR223W, strain ubp8, stronger effect = lower value 1 | S. cerevisiae deletion strains, locus YMR307W, strain GAS1, stronger effect = lower value 1.01 | S. cerevisiae deletion strains, locus YNL067W, strain RPL9B, stronger effect = lower value 0.998 | S. cerevisiae deletion strains, locus YNL233W, strain BNI4, stronger effect = lower value 1.03 | S. cerevisiae deletion strains, locus YNL250W, strain rad50, stronger effect = lower value 1.05 | S. cerevisiae deletion strains, locus YNL271C, strain bni1, stronger effect = lower value 0.981 | S. cerevisiae deletion strains, locus YNL298W, strain CLA4, stronger effect = lower value 0.984 | S. cerevisiae deletion strains, locus YNL307C, strain MCK1, stronger effect = lower value 0.952 | S. cerevisiae deletion strains, locus YNL322C, strain KRE1, stronger effect = lower value 1 | S. cerevisiae deletion strains, locus YNR052C, strain pop2, stronger effect = lower value 0.981 | S. cerevisiae deletion strains, locus YOL006C, strain TOP1, stronger effect = lower value 1.21 | S. cerevisiae deletion strains, locus YOL012C, strain htz1 0.895 | S. cerevisiae deletion strains, locus YOL147C, strain pex11, stronger effect = lower value 0.993 | [3] 1 | S. cerevisiae deletion strains, locus YOR069W, strain VPS5, stronger effect = lower value 1 | S. cerevisiae deletion strains, locus YOR136W, strain idh2, stronger effect = lower value 0.977 | S. cerevisiae deletion strains, locus YOR144C, strain elg1, stronger effect = lower value 0.987 | S. cerevisiae deletion strains, locus YOR184W, strain ser1, stronger effect = lower value 0.935 | S. cerevisiae deletion strains, locus YOR316C, strain cot1, stronger effect = lower value 0.985 | S. cerevisiae deletion strains, locus YPL241C, strain CIN2, stronger effect = lower value 1 | S. cerevisiae deletion strains, locus YPR119W, strain clb2, stronger effect = lower value 0.969 | S. cerevisiae deletion strains, locus YPR141C, strain kar3, stronger effect = lower value 0.982 | S. cerevisiae deletion strains, locus YPR163C, strain tif3, stronger effect = lower value 0.977 | S. cerevisiae deletion strains, locus YPR167C, strain met16, stronger effect = lower value 0.967 | S. cerevisiae deletion strains, strain wtn01, stronger effect = lower value 0.994 | S. cerevisiae strains, strain wild type, stronger effect = lower value 1.02

Source: PubChem BioAssay AID1159580 (chemical genetic matrix, 2015)
